An excerpt weighted towards active compounds, which were near 18% of everything screened.
TDP1 block = TDP1 (human) enzyme inhibition | Potency, µM (highest dose often 130 µM), for the others: at the highest dose activity change, negative = inhibition, hits mostly inhibitors | recombinant TDP1, AlphaScreen DNA substrate cleavage | actives 0.28% (n = 350,000) | Q9NUW8; note: potency is the fitted concentration of half-maximal effect; % is set by controls: 0 for no effect and ±100 for the full control effect; nearly all actives have a fitted effect of over 40% in size
Target sequence (Q9NUW8 whole entry, looked up): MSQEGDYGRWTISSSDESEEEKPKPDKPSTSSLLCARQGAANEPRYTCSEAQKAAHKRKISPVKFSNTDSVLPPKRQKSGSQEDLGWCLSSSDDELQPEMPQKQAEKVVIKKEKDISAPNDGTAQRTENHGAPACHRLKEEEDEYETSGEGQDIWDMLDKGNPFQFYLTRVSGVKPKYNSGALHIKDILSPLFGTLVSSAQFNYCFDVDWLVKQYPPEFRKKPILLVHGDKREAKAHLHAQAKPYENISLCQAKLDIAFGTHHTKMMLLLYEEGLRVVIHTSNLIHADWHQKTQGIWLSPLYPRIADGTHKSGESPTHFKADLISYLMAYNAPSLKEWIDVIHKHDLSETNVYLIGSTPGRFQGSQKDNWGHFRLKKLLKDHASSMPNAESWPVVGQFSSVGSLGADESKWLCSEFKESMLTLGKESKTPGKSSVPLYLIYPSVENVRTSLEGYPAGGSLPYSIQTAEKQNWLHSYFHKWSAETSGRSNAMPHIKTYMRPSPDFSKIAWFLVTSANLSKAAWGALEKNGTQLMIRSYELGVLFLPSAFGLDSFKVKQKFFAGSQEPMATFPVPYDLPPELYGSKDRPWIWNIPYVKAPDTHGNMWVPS
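Signal: AlphaScreen proximity between streptavidin donor and anti-FITC acceptor beads on intact substrate. Reaction: Tdp1 1 nM, substrate 15 nM final, 5 min RT after 15 min compound preincubation.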
IL1B secr inh = blocks inflammasome-driven IL-1 beta release | activity change, % at 57.5 µM | THP-1 LPS/ATP IL-1B secretion, AlphaLISA, 16 h; active compounds read low | AID 743279 | actives 4.7% (n = 360,000); in the data active = activity change below about -50%; inconclusive = mostly about -30% to -49%; note: % is set by controls: 0 for no effect and ±100 for the full control effect
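Secreted IL-1B measured by AlphaLISA bead assay after 16 h compound exposure of THP-1 cells; compounds (final up to 57.5 uM) added 1 h before LPS (250 ng/mL) and ATP (1.25 mM) stimulation; lower signal means less secretion.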
HepG2 viability = kills HepG2 cells in TGF-b inhibitor counter-screen | actives 0.76% (n = 410,000) | HepG2 CAGA-GFP viability, ATP luminescence, 18 h | AID 588856 | Potency, µM (titrated, usually from 46.1 µM), for inactives: at the top dose activity change, negative = cytotoxicity, hits mostly cytotoxic; note: potency is the fitted concentration of half-maximal effect
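HepG2 CAGA-GFP cells (1000/well, DMEM with 1% FBS) received compound, then TGF-beta at 500 pg/mL final, and were incubated 18 hours at 37 degrees C. Viability was read by CellTiter-Glo luminescence. Media-only wells were set as complete cell-killing and DMSO as no toxicity.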
TDP1 cell CPT = growth inhibition of DT40 Tdp1-/-;hTDP1 cells with camptothecin (screen for TDP1 inhibitors); AID 686979; Potency, µM (top dose mostly 46.2 µM), inactives show at the highest dose activity change, negative = growth inhibition, hits mostly inhibitors; chicken DT40 Tdp1-/-;hTDP1 cells + 20 nM CPT, ATP luminescence, 48 h; actives 12% (n = 420,000); note: potency is the fitted concentration of half-maximal effect; % is set by controls: 0 for no effect and ±100 for the full control effect; nearly all actives have a fitted effect of over 55% in size
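Cell growth measured by CellTiter-Glo luminescence after a minimum 48 h, 37 C compound exposure with 20 nM CPT in Tdp1-knockout DT40 cells stably expressing hTDP1, seeded 400/well; qHTS titration format.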
TGFb inhibitor = inhibitors of TGF-b signaling. actives 1.2% (n = 410,000). Potency, µM (top dose mostly 46.1 µM), for inactives: top-dose activity, negative = inhibition, hits mostly inhibitors. HepG2 CAGA-GFP TGF-b/SMAD3 reporter, GFP fluorescence, 18 h; TGF-beta stimulated, 500 pg/mL final; note: potency is the fitted concentration of half-maximal effect; % is set by controls: 0 for no effect and ±100 for the full control effect; nearly all actives have a fitted effect of over 65% in size
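Smad-responsive CAGA-GFP expression was quantified in HEPG2 cells exposed to compounds and 500 pg/mL final TGF-beta for 18 h at 37 degrees C; unstimulated wells defined full inhibition.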
TDP1 cell noCPT = qHTS for Inhibitors of human tyrosyl-DNA phosphodiesterase 1 (TDP1): qHTS in cells in absence of CPT; DT40 Tdp1-/- hTDP1 cells, no CPT, ATP luminescence, 48 h; Potency, µM (doses to about 46.2 µM), without a hit: at the highest dose activity change, negative = growth inhibition, most hits filed as inhibitors; actives 15% (n = 420,000); AID 686978, 2013; note: potency is the fitted concentration of half-maximal effect; % is set by controls: 0 for no effect and ±100 for the full control effect; nearly all actives have a fitted effect of over 55% in size
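Readout: luminescence from CellTiter-Glo after 30 min in the dark at RT. Cells: DT40 Tdp1-/- with stable hTDP1, 400/well. Exposure: compounds alone, ≥48 hr, 37 °C.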
* hit, by the source's call; i = inactive; ? = inconclusive; . = not tested or not shown. Unless noted, calls come from the whole dose curve; as a rule, active = well fitted curve in the direction sought with a large enough effect; inconclusive = small, poorly fitted or top-dose-only effect, or another doubt; inactive = no such curve, though single readings can be large; an effect the other way counts as inactive or inconclusive.

SMILES	TDP1 block	IL1B secr inh	HepG2 viability	TDP1 cell CPT	TGFb inhibitor	TDP1 cell noCPT
CCCCCCC(=O)N(O)C1CC(=O)N(Cc2ccccc2)C1=O (centres undefined)	8%	-87*	-26%	13µM*	11%	13µM*
CN(CCOc1ccccc1)C(=O)c1cc(S(=O)(=O)N2CCOCC2)c(Cl)cc1Cl	.	-8	-23%	18µM*	-2%	?
Cc1ccc(OCC(=O)N/N=C/c2ccc([N+](=O)[O-])o2)cc1	-1%	-25	10µM*	16µM*	10µM*	13µM*
Cc1ccc(Cn2nnc3sc4c(c3c2=O)CCC(C)C4)cc1 (centres undefined)	1%	.	2%	-28%	6%	?
Cc1nc([N+](=O)[O-])c(Sc2nc3ccc([N+](=O)[O-])cc3[nH]2)n1Cc1ccccc1	-1%	-76*	10µM*	9.2µM*	-90%	8.2µM*
COc1ccc(C)cc1NC(=O)CN1CCCN(S(=O)(=O)c2ccc(Br)cc2)CC1	1%	-30	-12%	?	?	9.2µM*
COc1cccc(CNC(=O)CN2C(=O)N(c3cccc(Cl)c3)S(=O)(=O)c3ccccc32)c1OC	5%	.	-21%	?	-7%	-25%
N#Cc1ccc(Oc2ncccn2)cc1	.	14	14%	-18%	-14%	-8%
O=C(c1ccccc1Oc1ccc(C(F)(F)F)cc1[N+](=O)[O-])N1CCOCC1	0%	9	-14%	-5%	-6%	16%
COc1cccc(NC2c3ccccc3C(=O)N2Cc2ccccc2Cl)c1 (centres undefined)	.	-8	-24%	?	?	?
Cc1nn(C)cc1C(=O)/C=C/c1ccc([N+](=O)[O-])cc1	0%	-99*	3%	?	-10%	18µM*
Cc1c(C(=O)Nc2ccc(C(=O)Nc3ccccc3)cc2)cccc1[N+](=O)[O-]	15%	-14	-18%	-22%	-11%	-11%
O=C(NCCc1ccc(Cl)cc1)C1CCN(C(=O)N2CCOc3ccccc32)CC1	.	-27	-28%	26µM*	-12%	23µM*
COc1cc(OC)c(C2=Nc3ccc(Br)cc3C(c3ccccc3)N2CC(=O)NN)cc1OC (centres undefined)	6%	2	-24%	7%	-14%	19%
CCOC(=O)c1c(C)[nH]c(C)c1S(=O)(=O)N1CCCC(C(=O)N2CCN(c3cccc(Cl)c3)CC2)C1 (centres undefined)	9%	.	-20%	21µM*	?	21µM*
CCOC(=O)c1cc(-c2ccc(F)cc2)n(CCC(=O)NC2CCN(Cc3ccccc3)CC2)c1C	4%	?	13µM*	16µM*	?	15µM*
COc1cc(Cl)c(C)cc1NS(=O)(=O)c1c(C)nc2sccn2c1=O	5%	.	-13%	?	0%	?
COc1ccc(OC)c(NC(=O)CSc2nncc3ccccc23)c1	0%	i	23%	-28%	14%	?
c1cc2c(cc1Nc1nc(-c3ccc4c(c3)OCO4)cs1)OCCO2	6%	-15	-24%	?	14%	-26%
COc1ccc(OC)c(NC(=O)CC2SC(=Nc3ccc(F)cc3)N(CCC3=CCCCC3)C2=O)c1 (centres undefined)	1%	25	11%	?	-19%	?

Screening results as filed in PubChem.
